Laboratory results taken from PubChem BioAssay (NCI).
The panel holds about 79,000 compounds, 15% with a hit somewhere; the sample as a whole holds those more often. Unmarked numbers belong to inactive results. The source made the active and inactive calls. No stated cut-off is given here; in the data, active means growth inhibition above about 70%; inactive means the rest.

Assays:
[1] = NCI Yeast Anticancer Drug Screen. Data for the rad52 strain (AID 147);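 further: 0% = growth of vehicle-treated control cultures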; conditions: S. cerevisiae rad52 mutant growth inhibition, active compounds read high
How it was run: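 Inhibition of yeast growth, referenced to vehicle controls, was the measured output for a strain with defective DNA damage repair.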

[2] = NCI Yeast Anticancer Drug Screen. Data for the wt1 strain (AID 149);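 further: 0% = growth of vehicle-treated wt1 cultures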; conditions: S. cerevisiae wt1 strain (SPY 50644) growth inhibition, active compounds read high
How it was run: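 Using yeast strain wt1, compound-induced growth inhibition was determined against vehicle-treated cultures.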

[3] = NCI Yeast Anticancer Drug Screen. Data for the rad50EPP+ strain (AID 151);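 further: 0% = growth of vehicle-treated control cultures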; conditions: S. cerevisiae rad50 mutant strain, active compounds read high
How it was run: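 Genetically defined yeast (rad50EPP+, DNA damage repair alteration) is grown with compound, and inhibition of growth is expressed relative to vehicle-treated controls.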

[4] = NCI Yeast Anticancer Drug Screen. Data for the mgt1 strain (AID 153); conditions: S. cerevisiae mgt1 mutant growth inhibition, active compounds read high
How it was run: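 In the mgt1 strain, test compounds were added and growth inhibition was determined relative to vehicle-treated controls.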

[5] = NCI Yeast Anticancer Drug Screen. Data for the rad50 strain (AID 155);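 further: 0% = growth of vehicle-only cultures of the same strain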; conditions: S. cerevisiae rad50 strain growth inhibition, active compounds read high
How it was run: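 Relative growth inhibition (compound vs vehicle) was measured in yeast with a defined repair-gene alteration.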

[6] = NCI Yeast Anticancer Drug Screen. Data for the mec2-1 strain (AID 157); conditions: S. cerevisiae mec2-1 strain, active compounds read high
How it was run: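 Each compound was tested on mec2-1 yeast, a strain altered in DNA damage repair or cell cycle control. Growth inhibition is reported relative to vehicle.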

[7] = NCI Yeast Anticancer Drug Screen. Data for the rad14 strain (AID 159);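 further: 0% = growth of vehicle-treated control cultures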; conditions: S. cerevisiae rad14 strain growth inhibition, active compounds read high
How it was run: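 Screen for anticancer potential: a yeast strain altered in DNA damage repair is grown with compound, and reduced growth is quantified against vehicle controls.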

[8] = NCI Yeast Anticancer Drug Screen. Data for the sgs1 mgt1 strain (AID 161);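 further: 0% = growth of cultures given vehicle only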; conditions: S. cerevisiae sgs1 mgt1 strain, active compounds read high
How it was run: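 Read-out: growth inhibition vs vehicle controls. Cells: mutant yeast strain deficient in DNA damage repair.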

[9] = NCI Yeast Anticancer Drug Screen. Data for the CLN2oe strain (AID 163);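 further: 0% = growth of vehicle-only control cultures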; conditions: S. cerevisiae CLN2oe strain, active compounds read high
How it was run: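 First, the altered yeast strain was treated with each compound; second, its growth was measured; finally, inhibition was derived by comparison with vehicle controls.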

[10] = NCI Yeast Anticancer Drug Screen. Data for the cln2 rad14 strain (AID 165);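 further: 0% = growth equal to vehicle treated cultures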; conditions: S. cerevisiae cln2 rad14 strain, active compounds read high
How it was run: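 Test compounds were added to cln2 rad14 yeast cultures; inhibition of growth was then determined by comparison with vehicle treatment.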

[11] = NCI Yeast Anticancer Drug Screen. Data for the bub3 strain (AID 167); conditions: S. cerevisiae bub3 mutant strain, active compounds read high
How it was run: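 Screening used yeast with an engineered genetic alteration affecting cell cycle control. Compound-exposed cultures were compared with vehicle cultures, and reduced growth was taken as inhibition.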

[12] = NCI Yeast Anticancer Drug Screen. Data for the wt2 strain (AID 169);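 further: 0% = growth of vehicle-treated yeast cultures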; conditions: S. cerevisiae wt2 strain growth inhibition, active compounds read high
How it was run: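 The panel's yeast strains carry defined changes in DNA repair or cell cycle genes. Each strain is grown with compound, and growth loss is scored relative to vehicle.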

[13] = NCI Yeast Anticancer Drug Screen. Data for the mlh1 strain (AID 171);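 further: 0% = growth of vehicle-treated control cultures of the same strain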; conditions: S. cerevisiae mlh1 strain growth inhibition, active compounds read high
How it was run: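 Inhibition values reflect reduced yeast growth in the presence of compound, referenced to vehicle controls, using a strain chosen for its alteration in DNA repair or cell cycle control.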

[14] = NCI Yeast Anticancer Drug Screen. Data for the sgs1 strain (AID 173);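 further: 0% = growth of vehicle-only control cultures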; conditions: S. cerevisiae sgs1 mutant, active compounds read high
How it was run: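 Vehicle-treated cultures served as reference for growth inhibition of a yeast strain altered in DNA damage repair or cell cycle control after compound exposure.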

[15] = NCI Yeast Anticancer Drug Screen. Data for the mlh1 rad18 strain (AID 175); conditions: S. cerevisiae mlh1 rad18 strain growth inhibition, active compounds read high
How it was run: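 Inhibition values reflect reduced growth of mutant yeast versus vehicle-treated controls following compound exposure; the mutations affect DNA damage repair.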

[16] = NCI Yeast Anticancer Drug Screen. Data for the rad18 strain (AID 177); conditions: S. cerevisiae rad18 mutant growth inhibition, active compounds read high
How it was run: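 Steps: expose repair-mutant yeast to compound; measure growth; express as inhibition relative to vehicle control.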

[17] = at 5.0 µM (retest, dose inferred, filed as 0.5)
[18] = at 50.0 µM (retest, dose inferred, filed as 5.0)

O=C(O)/C=C\C(=O)Nc1ccc2c(c1)Cc1cc(Cl)ccc1-2
growth inhibition ([1]; at 1.2 µM): -3% | growth inhibition ([1]; at 3.7 µM): -3% | growth inhibition ([1]; at 11.0 µM): -3% | growth inhibition ([1]; at 33.0 µM): 2% | growth inhibition ([1]; at 100.0 µM): 19% | growth inhibition ([2]; at 1.2 µM): -3% | growth inhibition ([2]; at 3.7 µM): -3% | growth inhibition ([2]; at 11.0 µM): -6% | growth inhibition ([2]; at 33.0 µM): -5% | growth inhibition ([2]; at 100.0 µM): 0% | growth inhibition ([3]; at 1.2 µM): -3% | growth inhibition ([3]; at 3.7 µM): 8% | growth inhibition ([3]; at 11.0 µM): 14% | growth inhibition ([3]; at 33.0 µM): 28% | growth inhibition ([3]; at 100.0 µM): 81% (active) | growth inhibition ([4]; at 1.2 µM): -3% | growth inhibition ([4]; at 3.7 µM): -5% | growth inhibition ([4]; at 11.0 µM): -1% | growth inhibition ([4]; at 33.0 µM): -4% | growth inhibition ([4]; at 100.0 µM): 22% | growth inhibition ([5]; at 1.2 µM): -3% | growth inhibition ([5]; at 3.7 µM): -4% | growth inhibition [5, 17]: 12% | growth inhibition ([5]; at 11.0 µM): -2% | growth inhibition ([5]; at 33.0 µM): 1% | growth inhibition [5, 18]: 7% | growth inhibition ([5]; at 50.0 µM): -6.3% | growth inhibition ([5]; at 100.0 µM): 19% | growth inhibition ([6]; at 1.2 µM): -4% | growth inhibition ([6]; at 3.7 µM): -1% | growth inhibition [6, 17]: -1% | growth inhibition ([6]; at 11.0 µM): -2% | growth inhibition ([6]; at 33.0 µM): 1% | growth inhibition [6, 18]: -4% | growth inhibition ([6]; at 50.0 µM): 1.65% | growth inhibition ([6]; at 100.0 µM): 10% | growth inhibition ([7]; at 1.2 µM): -3% | growth inhibition ([7]; at 3.7 µM): -4% | growth inhibition ([7]; at 11.0 µM): -3% | growth inhibition ([7]; at 33.0 µM): 4% | growth inhibition ([7]; at 100.0 µM): 29% | growth inhibition [8, 17]: -1% | growth inhibition [8, 18]: 33% | growth inhibition ([8]; at 50.0 µM): 34.1% | growth inhibition ([9]; at 1.2 µM): -4% | growth inhibition ([9]; at 3.7 µM): -7% | growth inhibition ([9]; at 11.0 µM): -11% | growth inhibition ([9]; at 33.0 µM): -13% | growth inhibition ([9]; at 100.0 µM): -3% | growth inhibition [10, 17]: -5% | growth inhibition [10, 18]: 15% | growth inhibition ([10]; at 50.0 µM): 80.3% (active) | growth inhibition ([11]; at 1.2 µM): -4% | growth inhibition ([11]; at 3.7 µM): -5% | growth inhibition [11, 17]: -4% | growth inhibition ([11]; at 11.0 µM): -7% | growth inhibition ([11]; at 33.0 µM): -7% | growth inhibition [11, 18]: -7% | growth inhibition ([11]; at 50.0 µM): 11.9% | growth inhibition ([11]; at 100.0 µM): -1% | growth inhibition ([12]; at 1.2 µM): -3% | growth inhibition ([12]; at 3.7 µM): -3% | growth inhibition ([12]; at 11.0 µM): -5% | growth inhibition ([12]; at 33.0 µM): -3% | growth inhibition ([12]; at 100.0 µM): 11% | growth inhibition ([13]; at 1.2 µM): -2% | growth inhibition ([13]; at 3.7 µM): -1% | growth inhibition ([13]; at 11.0 µM): 1% | growth inhibition ([13]; at 33.0 µM): 4% | growth inhibition ([13]; at 100.0 µM): 27% | growth inhibition ([14]; at 1.2 µM): -2% | growth inhibition ([14]; at 3.7 µM): 0% | growth inhibition ([14]; at 11.0 µM): 4% | growth inhibition ([14]; at 33.0 µM): 10% | growth inhibition ([14]; at 100.0 µM): 50% | growth inhibition [15, 17]: 2% | growth inhibition [15, 18]: 59% | growth inhibition ([15]; at 50.0 µM): 54.1% | growth inhibition ([16]; at 1.2 µM): 0% | growth inhibition ([16]; at 3.7 µM): 5% | growth inhibition ([16]; at 11.0 µM): 18% | growth inhibition ([16]; at 33.0 µM): 34% | growth inhibition ([16]; at 100.0 µM): 80% (active)

COc1ccc2cc(C(C)C(=O)N3CCOC3=O)ccc2c1 (stereo unspecified)
growth inhibition ([1]; at 1.2 µM): -9% | growth inhibition ([1]; at 3.7 µM): -16% | growth inhibition ([1]; at 11.0 µM): -7% | growth inhibition ([1]; at 33.0 µM): -8% | growth inhibition ([1]; at 100.0 µM): 12% | growth inhibition ([2]; at 1.2 µM): -34% | growth inhibition ([2]; at 3.7 µM): -34% | growth inhibition ([2]; at 11.0 µM): -29% | growth inhibition ([2]; at 33.0 µM): -31% | growth inhibition ([2]; at 100.0 µM): -22% | growth inhibition ([3]; at 1.2 µM): 5% | growth inhibition ([3]; at 3.7 µM): 5% | growth inhibition ([3]; at 11.0 µM): 7% | growth inhibition ([3]; at 33.0 µM): 9% | growth inhibition ([3]; at 100.0 µM): 22% | growth inhibition ([4]; at 1.2 µM): 5% | growth inhibition ([4]; at 3.7 µM): 6% | growth inhibition ([4]; at 11.0 µM): 7% | growth inhibition ([4]; at 33.0 µM): 21% | growth inhibition ([4]; at 100.0 µM): 45% | growth inhibition ([5]; at 1.2 µM): 21% | growth inhibition ([5]; at 3.7 µM): 24% | growth inhibition [5, 17]: -14% | growth inhibition ([5]; at 11.0 µM): 15% | growth inhibition ([5]; at 33.0 µM): 23% | growth inhibition [5, 18]: 27% | growth inhibition ([5]; at 50.0 µM): 60.6% | growth inhibition ([5]; at 100.0 µM): 50% | growth inhibition ([6]; at 1.2 µM): -21% | growth inhibition ([6]; at 3.7 µM): -28% | growth inhibition [6, 17]: -11% | growth inhibition ([6]; at 11.0 µM): -27% | growth inhibition ([6]; at 33.0 µM): -19% | growth inhibition [6, 18]: 9% | growth inhibition ([6]; at 50.0 µM): 23.9% | growth inhibition ([6]; at 100.0 µM): 11% | growth inhibition ([7]; at 1.2 µM): -18% | growth inhibition ([7]; at 3.7 µM): -20% | growth inhibition ([7]; at 11.0 µM): -22% | growth inhibition ([7]; at 33.0 µM): -17% | growth inhibition ([7]; at 100.0 µM): 50% | growth inhibition [8, 17]: 7% | growth inhibition [8, 18]: 37% | growth inhibition ([8]; at 50.0 µM): 57.1% | growth inhibition ([9]; at 1.2 µM): 11% | growth inhibition ([9]; at 3.7 µM): 5% | growth inhibition ([9]; at 11.0 µM): -3% | growth inhibition ([9]; at 33.0 µM): -6% | growth inhibition ([9]; at 100.0 µM): 11% | growth inhibition [10, 17]: 16% | growth inhibition [10, 18]: 17% | growth inhibition ([10]; at 50.0 µM): 24.7% | growth inhibition ([11]; at 1.2 µM): 29% | growth inhibition ([11]; at 3.7 µM): 25% | growth inhibition [11, 17]: -15% | growth inhibition ([11]; at 11.0 µM): 24% | growth inhibition ([11]; at 33.0 µM): 21% | growth inhibition [11, 18]: 75% (active) | growth inhibition ([11]; at 50.0 µM): 29.2% | growth inhibition ([11]; at 100.0 µM): 40% | growth inhibition ([12]; at 1.2 µM): -41% | growth inhibition ([12]; at 3.7 µM): -41% | growth inhibition ([12]; at 11.0 µM): -34% | growth inhibition ([12]; at 33.0 µM): -28% | growth inhibition ([12]; at 100.0 µM): -7% | growth inhibition ([13]; at 1.2 µM): 21% | growth inhibition ([13]; at 3.7 µM): 10% | growth inhibition ([13]; at 11.0 µM): 11% | growth inhibition ([13]; at 33.0 µM): 21% | growth inhibition ([13]; at 100.0 µM): 64% | growth inhibition ([14]; at 1.2 µM): -2% | growth inhibition ([14]; at 3.7 µM): -12% | growth inhibition ([14]; at 11.0 µM): -2% | growth inhibition ([14]; at 33.0 µM): 3% | growth inhibition ([14]; at 100.0 µM): 27% | growth inhibition [15, 17]: -28% | growth inhibition [15, 18]: 78% (active) | growth inhibition ([15]; at 50.0 µM): 44.1% | growth inhibition ([16]; at 1.2 µM): 13% | growth inhibition ([16]; at 3.7 µM): 10% | growth inhibition ([16]; at 11.0 µM): 9% | growth inhibition ([16]; at 33.0 µM): 4% | growth inhibition ([16]; at 100.0 µM): 21%
